# Measurements reported in PubChem BioAssay.
# Several values for one entry are separate records, joined by “and”; a condition that tells them apart may be missing. Equal entries are not always repeated. For some assays here: Measured potencies and affinities stand elsewhere. Activity calls are given as the source filed them. Unless noted, no rule for the calls is given here.
# Legend:
# [1] = biological target: Calcium-dependent protein kinase 1 (Plasmodium falciparum (isolate 3D7)) (UniProt P62344); experiment: PfCDPK1 kinase inhibitors, biochemical, TCAMS library (AID 1159585; cut-off not given, nearly all actives have IC50 up to about 0.98 µM;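 also: inhibitors leave more ATP so luminescence rises with inhibition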); conditions: recombinant PfCDPK1, Kinase-Glo ATP depletion luminescence
# Sequence of Calcium-dependent protein kinase 1 (Plasmodium falciparum (isolate 3D7)) (P62344 whole entry, looked up): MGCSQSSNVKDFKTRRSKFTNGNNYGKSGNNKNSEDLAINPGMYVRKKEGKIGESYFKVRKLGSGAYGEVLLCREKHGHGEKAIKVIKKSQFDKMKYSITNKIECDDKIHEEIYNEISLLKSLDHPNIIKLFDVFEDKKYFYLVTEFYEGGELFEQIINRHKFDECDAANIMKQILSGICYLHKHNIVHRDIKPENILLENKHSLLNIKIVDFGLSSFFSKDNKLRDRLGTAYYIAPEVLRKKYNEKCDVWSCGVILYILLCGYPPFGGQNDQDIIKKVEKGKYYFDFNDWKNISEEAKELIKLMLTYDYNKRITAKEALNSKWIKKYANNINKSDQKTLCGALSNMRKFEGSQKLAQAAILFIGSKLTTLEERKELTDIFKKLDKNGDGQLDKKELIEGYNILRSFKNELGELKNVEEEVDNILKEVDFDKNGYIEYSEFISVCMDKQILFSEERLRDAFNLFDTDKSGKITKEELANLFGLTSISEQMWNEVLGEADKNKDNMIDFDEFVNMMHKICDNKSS
# [2] = biological target: Plasmodium falciparum protein kinase 6 (PK6, PF3D7_1337100) (UniProt Q8IDW1); experiment: PfPK6 kinase inhibitors, biochemical, TCAMS library (AID 1159586); conditions: recombinant PfPK6, Kinase-Glo ATP depletion luminescence
# Sequence of Plasmodium falciparum protein kinase 6 (PK6, PF3D7_1337100) (Q8IDW1 1-305): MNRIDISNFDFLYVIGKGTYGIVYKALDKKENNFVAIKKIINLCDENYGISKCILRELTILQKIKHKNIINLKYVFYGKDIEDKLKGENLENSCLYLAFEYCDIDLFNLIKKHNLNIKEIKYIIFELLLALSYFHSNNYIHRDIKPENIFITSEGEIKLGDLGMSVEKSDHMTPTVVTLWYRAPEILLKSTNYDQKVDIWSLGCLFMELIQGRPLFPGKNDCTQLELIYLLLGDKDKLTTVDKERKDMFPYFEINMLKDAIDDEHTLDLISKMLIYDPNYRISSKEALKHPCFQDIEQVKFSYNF
# [3] = biological target: Protein kinase 7 (PK7), Plasmodium falciparum 3D7 (PF3D7_0213400) (UniProt Q7YTF7); experiment: inhibition of Plasmodium PK7 catalytic activity – biochemical, TCAMS antimalarial set, Kinase-Glo luminescence (AID 1159587); conditions: recombinant PfPK7, Kinase-Glo ATP depletion luminescence
# Sequence of Protein kinase 7 (PK7), Plasmodium falciparum 3D7 (PF3D7_0213400) (Q7YTF7 1-343): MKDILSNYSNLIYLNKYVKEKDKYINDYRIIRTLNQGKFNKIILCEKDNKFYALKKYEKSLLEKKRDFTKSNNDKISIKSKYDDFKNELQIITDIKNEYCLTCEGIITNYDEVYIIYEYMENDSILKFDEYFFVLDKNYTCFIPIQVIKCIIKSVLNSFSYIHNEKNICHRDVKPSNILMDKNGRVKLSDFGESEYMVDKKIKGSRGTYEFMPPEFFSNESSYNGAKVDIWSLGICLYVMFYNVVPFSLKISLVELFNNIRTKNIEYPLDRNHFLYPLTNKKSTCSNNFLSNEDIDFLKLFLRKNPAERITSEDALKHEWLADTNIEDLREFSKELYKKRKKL
# [4] = biological target: Calcium-dependent protein kinase 4 (Plasmodium falciparum (isolate 3D7)) (UniProt Q8IBS5); experiment: PfCDPK4 kinase inhibitors, biochemical, TCAMS library (AID 1159588; cut-off not given, nearly all actives have IC50 up to about 0.91 µM); conditions: recombinant PfCDPK4, Kinase-Glo ATP depletion luminescence
# Sequence of Calcium-dependent protein kinase 4 (Plasmodium falciparum (isolate 3D7)) (Q8IBS5 whole entry, looked up): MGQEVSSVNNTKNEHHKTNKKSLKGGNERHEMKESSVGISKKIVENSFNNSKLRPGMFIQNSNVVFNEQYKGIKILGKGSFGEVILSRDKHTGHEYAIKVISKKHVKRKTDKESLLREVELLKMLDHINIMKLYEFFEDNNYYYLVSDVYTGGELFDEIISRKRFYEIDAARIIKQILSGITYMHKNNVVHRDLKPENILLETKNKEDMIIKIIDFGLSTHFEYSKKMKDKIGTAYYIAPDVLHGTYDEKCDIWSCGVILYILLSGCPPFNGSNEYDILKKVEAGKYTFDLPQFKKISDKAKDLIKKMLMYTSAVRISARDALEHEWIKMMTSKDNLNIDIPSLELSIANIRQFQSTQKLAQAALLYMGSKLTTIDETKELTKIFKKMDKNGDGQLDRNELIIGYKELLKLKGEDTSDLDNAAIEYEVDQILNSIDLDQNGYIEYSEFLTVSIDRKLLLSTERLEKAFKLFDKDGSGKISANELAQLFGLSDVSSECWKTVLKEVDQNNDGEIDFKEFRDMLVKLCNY
# [5] = antimalarial activity against Dd2 strain (AID 2302;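 active = growth inhibition above 50% at the single 2 µM test dose, taken to imply half-maximal potency below 2 µM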;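 also: 0% = DMSO untreated growth and 100% = chloroquine plus artemisinin killed control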); conditions: P. falciparum Dd2 in RBCs, LDH growth readout, 72 h; at 2 µM; stronger effect = higher value
# [6] = human hepatoma cell viability loss – ATP luminescence, cytotoxicity control for P. falciparum antimalarial project, primary screen (AID 2303;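 active = inhibition above 50%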;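 also: 0% = DMSO wells and 100% = digitonin-killed cells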); conditions: HepG2 viability, 24-48 h, at 10 µM, stronger effect = higher value
# [7] = biological target: L-lactate dehydrogenase (Plasmodium falciparum (isolate CDC / Honduras)) (UniProt Q27743); experiment: PfLDH activity inhibition – cell lysate, 3D7 strain, counter-screen for P. falciparum growth inhibition project (AID 2304);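 also: 0% = vehicle and 100% = reference inhibitor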; conditions: P. falciparum 3D7 crude extract, LDH APAD/NBT absorbance; at 2 µM; stronger effect = higher value
# Sequence of L-lactate dehydrogenase (Plasmodium falciparum (isolate CDC / Honduras)) (Q27743 whole entry, looked up): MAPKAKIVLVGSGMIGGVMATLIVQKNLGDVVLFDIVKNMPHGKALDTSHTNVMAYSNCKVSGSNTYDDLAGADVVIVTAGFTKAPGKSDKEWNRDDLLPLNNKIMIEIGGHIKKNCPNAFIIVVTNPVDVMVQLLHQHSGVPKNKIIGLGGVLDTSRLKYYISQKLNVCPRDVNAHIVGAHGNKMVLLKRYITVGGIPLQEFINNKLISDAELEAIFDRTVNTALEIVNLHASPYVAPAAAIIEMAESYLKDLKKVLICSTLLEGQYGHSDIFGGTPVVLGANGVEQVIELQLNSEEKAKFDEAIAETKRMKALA
# [8] = inhibition of 3D7 malaria parasite growth – strain 3D7 (AID 2306);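 also: 0% = DMSO wells and 100% = chloroquine plus artemisinin control wells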; conditions: P. falciparum 3D7 erythrocytic growth, LDH absorbance, 72 h; at 2 µM; stronger effect = higher value
# [9] = tested on: Aerobactin synthetase IucA (Klebsiella pneumoniae); experiment: inhibition of K. pneumoniae IucA enzyme – biochemical, Tocris library, absorbance (AID 1345561); conditions: purified IucA enzyme assay, absorbance (OD) read-out; stronger effect = lower value;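 tested at 8 µM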;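 also: 100% = enzyme without compound and 0% = no enzyme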
# [10] = viability loss with induced miR-34 in A549 – imaging, A549 dox-inducible miR-34, nuclei and caspase counts, primary screen (AID 1347080;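 active = compounds whose cell count with miR-34 switched on is under 0.7 times the count with it off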); conditions: A549 miR-34 inducible, Hoechst nuclei count, 48 h
# [11] = galactose survival enhancers in mitochondrial complex I cybrids – cell-based, galactose medium, ATP luminescence, primary screen (AID 1645843;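 active = z-score of at least 1.8 in each of two replicates, scored against plate mean and spread of sample wells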;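 also: positive z means more ATP and so rescue of galactose-driven cybrid death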); conditions: complex I mutant cybrid cells, 72 h, stronger effect = higher value
# [12] = blockers of polyQ-driven CASP3 activation – cell-based (AID 1583); conditions: polyglutamine-induced caspase-3 activation, cell assay; stronger effect = higher value;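 tested at 10 µM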
# [13] = yeast 75Q aggregation reduction – 75Q-TubU reporter (AID 1593); conditions: Yeast 75Q polyglutamine aggregation reporter
# [14] = restoration of touch response, mutant HTT neurons – whole organism, C. elegans mechanosensory neurons, N-terminal huntingtin (AID 1599); conditions: C. elegans polyQ-huntingtin mechanosensory neurons, stronger effect = higher value
# [15] = blockers of cytochrome c efflux from mitochondria – biochemical, purified mitochondria (AID 1603); conditions: stronger effect = lower value;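 also: mouse liver mitochondria challenged with calcium chloride; signal normalized to the plate average as 100%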
# [16] = polyglutamine aggregate formation blockers (AID 1604); conditions: polyglutamine-induced protein aggregation inhibition assay; stronger effect = higher value; tested at 2.5 µM
# [17] = glutamate transport activators, MN-1 cells, MN-1 cell line (AID 1612); conditions: MN-1 motor neuron cells, stronger effect = higher value;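 also: tested at 1 µM final; 0% = mean of DMSO vehicle wells on each plate; positive means more glutamate uptake than control and negative means less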
# [18] = GFP-Q80 aggregate reduction, neuronal-like cells, cell-based, NGF-treated PC12, GFPQ80 (AID 1614); conditions: PC12 NGF-treated GFP-polyQ80 inclusion reduction;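 also: lower means fewer inclusions and 0 means no inclusions at all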
# [19] = 75Q-TubH aggregate inhibition, S. cerevisiae, yeast (AID 1616); conditions: S. cerevisiae 75Q-TubH polyglutamine aggregation suppression; stronger effect = higher value
# [20] = modulation of C. elegans fzo-1 (AID 1259413);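 also: fzo-1 mutant C. elegans worms in liquid wells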; conditions: C. elegans fzo-1 modulator screen, mean read-out; stronger effect = higher value
# [21] = EMT-state selective cytotoxicity in co-culture – imaging, PC-3E GFP, TEM4-18 mCherry, primary screen (AID 1345086;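 active = compounds killing one labelled cell type while sparing the other, by normalised counts and ratio limits, not self-fluorescent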;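 also: cells exposed to compound for 72 h before imaging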;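 as to red/green cell ratio (normalised): normalised mesenchymal count divided by normalised epithelial count so high means epithelial killing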); conditions: PC-3E GFP / TEM4-18 mCherry co-culture, imaging cell counts, at 1 µM
# [22] = MELAS cybrid and Rieske KO viability enhancers – cell-based, MELAS cybrids, Rieske KO mouse fibroblasts, CellTiter-Glo, primary screen (AID 1508586;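 active = mean z-score across replicates of 1.96 or higher in either the MELAS or the Rieske mutant cell line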;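 also: z relative to plate mean and SD of compound and empty wells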); conditions: low glucose
# [23] = biological target: NAD(+) hydrolase SARM1 (Homo sapiens) (UniProt Q6SZW1); experiment: blocking NAD cleavage by SARM1 SAM-TIR – cell lysate, NAD-Glo luminescence (AID 1508614;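 active = compound whose remaining NAD level is above about 45 nM, limit read from the data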;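 also: higher remaining NAD means stronger inhibition of SARM1 NADase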); conditions: SAM-TIR HEK293T lysate NADase, at 1 µM, stronger effect = higher value
# Sequence of NAD(+) hydrolase SARM1 (Homo sapiens) (Q6SZW1 whole entry, looked up, the tested form may be a part): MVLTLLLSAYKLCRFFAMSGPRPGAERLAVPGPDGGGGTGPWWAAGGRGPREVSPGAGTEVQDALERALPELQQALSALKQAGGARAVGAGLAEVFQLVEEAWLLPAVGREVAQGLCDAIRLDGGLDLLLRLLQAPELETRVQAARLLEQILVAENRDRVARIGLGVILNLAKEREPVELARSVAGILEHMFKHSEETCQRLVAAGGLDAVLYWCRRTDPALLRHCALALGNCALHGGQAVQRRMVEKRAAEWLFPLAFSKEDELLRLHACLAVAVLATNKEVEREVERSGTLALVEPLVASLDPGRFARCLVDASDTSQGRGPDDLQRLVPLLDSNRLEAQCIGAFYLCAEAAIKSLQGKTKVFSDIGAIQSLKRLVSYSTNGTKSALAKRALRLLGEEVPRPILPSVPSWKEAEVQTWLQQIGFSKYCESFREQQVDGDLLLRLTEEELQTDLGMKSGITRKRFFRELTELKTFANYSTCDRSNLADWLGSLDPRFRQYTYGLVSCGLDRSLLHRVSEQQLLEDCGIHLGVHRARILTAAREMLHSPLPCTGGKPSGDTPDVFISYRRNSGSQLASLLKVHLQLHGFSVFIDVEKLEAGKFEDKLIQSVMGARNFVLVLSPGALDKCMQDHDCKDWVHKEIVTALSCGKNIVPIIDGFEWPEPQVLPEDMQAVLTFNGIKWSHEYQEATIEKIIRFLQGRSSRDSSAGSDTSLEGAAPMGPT
# [24] = biological target: Mitogen-activated protein kinase 7 (Homo sapiens) (UniProt Q13164); experiment: Gal4-ERK5 driven luciferase induction – cell-based, HTS, primary screen (AID 1508626;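 active = luciferase signal above three times the same-plate solvent-only control wells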;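 also: luciferase driven by Gal4-ERK5 fusion binding five Gal4 sites before minimal TATA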); conditions: HeLa Gal4-ERK5 transactivation, 18 h, at 5 µM, stronger effect = higher value
# Sequence of Mitogen-activated protein kinase 7 (Homo sapiens) (Q13164 whole entry, looked up, the tested form may be a part): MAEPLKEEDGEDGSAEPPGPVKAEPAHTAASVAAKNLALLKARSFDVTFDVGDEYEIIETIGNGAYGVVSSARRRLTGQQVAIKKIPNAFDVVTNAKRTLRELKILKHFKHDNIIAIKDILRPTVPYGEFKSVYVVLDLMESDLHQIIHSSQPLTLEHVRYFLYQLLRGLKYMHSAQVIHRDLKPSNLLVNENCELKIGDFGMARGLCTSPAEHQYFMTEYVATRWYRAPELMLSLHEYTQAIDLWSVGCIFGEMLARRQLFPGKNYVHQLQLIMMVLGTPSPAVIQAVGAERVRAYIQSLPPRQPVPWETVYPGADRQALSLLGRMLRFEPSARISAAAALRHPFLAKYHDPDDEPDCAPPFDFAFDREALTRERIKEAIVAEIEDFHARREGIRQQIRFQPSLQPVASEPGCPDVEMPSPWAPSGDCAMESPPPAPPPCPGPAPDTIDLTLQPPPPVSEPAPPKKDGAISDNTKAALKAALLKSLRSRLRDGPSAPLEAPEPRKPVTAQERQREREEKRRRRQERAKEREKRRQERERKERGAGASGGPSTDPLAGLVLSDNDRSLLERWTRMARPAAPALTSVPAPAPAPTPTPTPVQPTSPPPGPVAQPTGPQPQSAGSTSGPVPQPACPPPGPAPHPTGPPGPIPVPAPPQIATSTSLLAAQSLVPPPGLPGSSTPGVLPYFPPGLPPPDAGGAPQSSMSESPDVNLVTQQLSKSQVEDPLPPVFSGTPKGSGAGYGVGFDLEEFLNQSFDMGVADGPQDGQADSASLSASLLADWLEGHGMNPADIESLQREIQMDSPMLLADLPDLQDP
# [25] = stronger effect = lower value, cell number ratio, induced over uninduced
# [26] = measured here: relative caspase fold change +Dox/-Dox
# [27] = measured here: total cells with miR-34 induction, stronger effect = lower value
# [28] = measured here: total cells without miR-34 induction
structure (smiles),measurement,setting,value
COc1ccc(N=[N+]([O-])c2ccccc2[N+]([O-])=Nc2ccc(OC)cc2)cc1,outcome,[1],inactive
same,outcome,[2],inactive
same,outcome,[3],inactive
same,outcome,[4],inactive
O=C(N/C=N/c1cc([N+](=O)[O-])c(-c2cccnc2)n1-c1ccc(O)cc1)c1ccccc1,outcome,[1],inactive
same,outcome,[2],inactive
same,outcome,[3],inactive
same,outcome,[4],inactive
Cc1[nH]c2ccccc2c1/C=N/Nc1nc(Nc2ccccc2)nc(Nc2ccccc2)n1,outcome,[1],inactive
same,outcome,[2],inactive
same,outcome,[3],inactive
same,outcome,[4],inactive
c1cc2nc(CCCCCc3nc4ccc(C5=N[C@H]6CCCC[C@H]6N5)cc4[nH]3)[nH]c2cc1C1=N[C@H]2CCCC[C@H]2N1,outcome,[1],inactive
same,outcome,[2],inactive
same,outcome,[3],inactive
same,outcome,[4],inactive
O/N=C1\CCc2cc(-c3nc(-c4cccc(OCCNCc5ccc(F)cc5)c4)[nH]c3-c3ccncc3)ccc21,outcome,[1],inactive
same,outcome,[2],inactive
same,outcome,[3],inactive
same,outcome,[4],inactive
COc1cc(-c2nc(-c3ccc4c(c3)CC/C4=N\O)c(-c3ccncc3)[nH]2)ccc1OCCN1CCN(C)CC1,outcome,[1],inactive
same,outcome,[2],inactive
same,outcome,[3],inactive
same,outcome,[4],inactive
NC(N)=N/N=C/c1c[nH]c2ccc(-c3ccccc3)cc12,outcome,[1],inactive
same,outcome,[2],inactive
same,outcome,[3],inactive
same,outcome,[4],inactive
COc1ccc2nc(/N=C(\N)NC(=O)Nc3ccccc3)nc(C)c2c1,outcome,[1],inactive
same,outcome,[2],inactive
same,outcome,[3],inactive
same,outcome,[4],inactive
Oc1cccc(-c2nc(-c3ccc4oc5ccc(-c6nc(-c7cccc(O)c7)[nH]c6-c6ccccc6)cc5c4c3)c(-c3ccccc3)[nH]2)c1,outcome,[1],inactive
same,outcome,[2],inactive
same,outcome,[3],inactive
same,outcome,[4],inactive
COc1ccc(Nc2nc(N/N=C/c3cc(Br)ccc3O)nc(Nc3ccc([N+](=O)[O-])cc3)n2)cc1,outcome,[1],inactive
same,outcome,[2],inactive
same,outcome,[3],inactive
same,outcome,[4],inactive
CN(C)c1nc(N/N=C/c2cc(Cl)ccc2O)nc(Nc2ccc(F)cc2)n1,outcome,[1],inactive
same,outcome,[2],inactive
same,outcome,[3],inactive
same,outcome,[4],inactive
O=C(Cc1ccc[n+]([O-])c1)Nc1ccc(-c2cccc(-c3nc4ccc(C(F)(F)F)cc4[nH]3)c2)cc1,outcome,[1],inactive
same,outcome,[2],inactive
same,outcome,[3],inactive
same,outcome,[4],inactive
COc1cc(-c2nc(-c3ccc4c(c3)CC/C4=N\O)c(-c3ccncc3)[nH]2)ccc1OCCN1CCCCC1,outcome,[1],inactive
same,outcome,[2],inactive
same,outcome,[3],inactive
same,outcome,[4],inactive
O=C(CSc1cccc[n+]1[O-])c1ccc(Cc2ncc(C(F)(F)F)cc2Cl)s1,outcome,[1],inactive
same,outcome,[2],inactive
same,outcome,[3],inactive
same,outcome,[4],inactive
Oc1ccc2ccccc2c1/C=N/Nc1nc(Nc2ccccc2)nc(N2CCOCC2)n1,outcome,[1],inactive
same,outcome,[2],inactive
same,outcome,[3],inactive
same,outcome,[4],inactive
N=C(N)c1ccc(/C=C/c2ccc(C(=N)N)cc2O)cc1,outcome,[1],inactive
same,outcome,[2],inactive
same,outcome,[3],inactive
same,outcome,[4],inactive
COc1cc(/C=C(\C2=NC(=O)CS2)c2nc3cccnc3n2C)ccc1O,outcome,[1],inactive
same,outcome,[2],inactive
same,outcome,[3],inactive
same,outcome,[4],inactive
CN(C)C(=S)N/N=C/c1cccc(O)c1O,outcome,[1],inactive
same,outcome,[2],inactive
same,outcome,[3],inactive
same,outcome,[4],inactive
CCCCCC(C)C(C)c1cc(O)c2c(c1)OC(C)(C)CC2c1cc[n+]([O-])cc1 (stereo not drawn),outcome,[1],inactive
same,outcome,[2],inactive
same,outcome,[3],inactive
same,outcome,[4],inactive
O=C1C=CC(=C2NC(c3ccccc3)=C(c3ccc4oc5ccc(C6=C(c7ccccc7)NC(=C7C=CC(=O)C=C7)N6)cc5c4c3)N2)C=C1,outcome,[1],inactive
same,outcome,[2],inactive
same,outcome,[3],inactive
same,outcome,[4],inactive
C[C@@H]([C@H](CCCc1ccc(Cl)cc1)C(=O)N[C@H](C(=O)Nc1cccnc1)C(C)(C)C)N(O)C=O,outcome,[1],inactive
same,outcome,[2],inactive
same,outcome,[3],inactive
same,outcome,[4],inactive
O=C(Cc1ccc[n+]([O-])c1)Nc1cccc(-c2cccc(-c3nc4ccc(C(F)(F)F)cc4[nH]3)c2)c1,outcome,[1],inactive
same,outcome,[2],inactive
same,outcome,[3],inactive
same,outcome,[4],inactive
CCC[C@@H]([C@H](CC1CCCCC1)C(=O)N[C@H](C(=O)Nc1nccc(N)n1)C(C)(C)C)N(O)C=O,outcome,[1],inactive
same,outcome,[2],inactive
same,outcome,[3],inactive
same,outcome,[4],inactive
Oc1ccc2ccccc2c1/C=N/Nc1nc(Nc2ccccc2)nc(Nc2ccccc2)n1,outcome,[1],inactive
same,outcome,[2],inactive
same,outcome,[3],inactive
same,outcome,[4],inactive
CCC[C@@H]([C@H](CC(C)C)C(=O)N[C@@H](CCCCNC(=O)OCc1ccccc1)C(=O)Nc1ncccn1)N(O)C=O,outcome,[1],inactive
same,outcome,[2],inactive
same,outcome,[3],inactive
same,outcome,[4],inactive
Nc1nc(NCC2CCC(CNS(=O)(=O)c3cccc4ccccc34)CC2)nc2ccccc12 (stereo not drawn),growth inhibition,[5],42% (inactive)
same,inhibition,[6],9% (inactive)
same,inhibition,[7],7% (inactive)
same,growth inhibition,[8],97% (active)
same,outcome,[1],inactive
same,outcome,[2],inactive
same,outcome,[3],inactive
same,outcome,[4],inactive
same,remaining activity,[9],92.3% (inactive)
same,fold change,[10]; [25],0.954 (inactive)
same,fold change,[10]; [26],0.891
same,cell count,[10]; [27],322
same,cell count,[10]; [28],338
same,z-score,[11],-0.705 (inactive)
C=C[C@H]1CN2CC[C@H]1C[C@@H]2[C@@H](O)c1ccnc2ccc(OC)cc12,inhibition,[12],12.3%
same,score,[13],1.3
same,rescue above control,[14],-0.47
same,cytochrome c release ratio,[15],1.12
same,inhibition of aggregation,[16],54.5%
same,glutamate uptake change,[17],12.1%
same,inclusion score,[18],2
same,aggregation suppression score,[19],1.24
same,growth inhibition,[5],95% (active)
same,inhibition,[6],-11% (inactive)
same,inhibition,[7],-3% (inactive)
same,growth inhibition,[8],98% (active)
same,outcome,[1],inactive
same,outcome,[2],inactive
same,outcome,[3],inactive
same,outcome,[4],inactive
same,mean signal,[20],302 (active)
same,red/green cell ratio (normalised),"[21]; actives lie on both sides, counts scaled to control wells, 1 = unselective",1.14 (inactive)
same,normalised cell number,[21]; measured here: epithelial PC-3E GFP cell survival,1.07
same,normalised cell number,[21]; measured here: mesenchymal TEM4-18 mCherry cell survival,1.22
same,fold change,[10]; [25],0.965 (inactive) and 0.96 (inactive) and 0.929 (inactive)
same,fold change,[10]; [26],1.07 and 0.67 and 3.94
same,cell count,[10]; [27],9710 and 7980 and 11400
same,cell count,[10]; [28],10100 and 8310 and 12200
same,z-score,"[22]; MELAS cybrid survival, CellTiter-Glo 48 h, stronger effect = higher value",0.598 (inactive)
same,z-score,"[22]; Rieske KO mouse fibroblast survival, CellTiter-Glo 72 h",0.401
same,remaining NAD,[23],10 nM (inactive)
same,luciferase signal,[24],84 AU (inactive)
same,z-score,[11],0.055 (inactive)
